Screening results deposited in PubChem by several laboratories.
BoNT A protease: BoNT A light chain protease inhibition | hit rate 0.17% among 360,000 | inhibition, % at 10 µM | multiplex microsphere protease substrate cleavage, flow cytometry; note: plate controls were buffer without enzyme for full effect and enzyme alone for no effect
GDH-TPI counter: GDH-TPI coupled enzyme inhibition counter-screen; GDH-TPI coupled enzyme counterscreen, NADH absorbance; inhibition, % at 4.8 µM; hit rate 1.2% among 360,000; AID 588335; in the data active = inhibition above about 30%;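 note: 0% = DMSO wells and 100% = wells lacking the enzyme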
FBA Mtb inh: inhibitors of M. tuberculosis fructose-bisphosphate aldolase; P9WQA3; purified M. tuberculosis FBA, fluorescence read-out; inhibition, % at 1 µM; hit rate 2.3% among 360,000; AID 588726; in the data active = inhibition above about 27%;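 note: 0% = vehicle and 100% = reference inhibitor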
Target sequence (P9WQA3 whole entry, looked up): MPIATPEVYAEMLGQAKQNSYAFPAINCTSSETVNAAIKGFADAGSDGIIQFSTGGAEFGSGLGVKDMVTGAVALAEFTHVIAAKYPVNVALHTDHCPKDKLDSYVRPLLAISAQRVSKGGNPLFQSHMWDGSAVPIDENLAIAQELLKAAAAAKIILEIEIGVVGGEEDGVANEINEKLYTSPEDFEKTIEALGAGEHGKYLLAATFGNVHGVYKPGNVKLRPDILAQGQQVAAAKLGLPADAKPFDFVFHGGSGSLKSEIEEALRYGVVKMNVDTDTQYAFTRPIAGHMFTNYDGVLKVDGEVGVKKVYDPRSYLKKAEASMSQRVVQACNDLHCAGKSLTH
Bead autofluor: counter-screen for toxin protease inhibitors: compound fluorescence | compound autofluorescence counterscreen, microsphere flow cytometry; stronger effect = higher value | fluorescence intensity (test concentration not listed) | hit rate 3.1% among 360,000 | AID 624483; in the data active = fluorescence intensity above about 16000; inconclusive = no clear call, values can overlap the other calls
BoNT F protease: blocks Botulinum neurotoxin F light chain protease. Multiplex microsphere protease cleavage assay, flow cytometry. inhibition, % at 10 µM. hit rate 0.22% among 360,000. AID 588497; in the data active = inhibition above about 35%, passing the limit was not always enough; inconclusive = no clear call, values can overlap the other calls; note: plate controls were buffer without enzyme for full effect and enzyme alone for no effect
Anthrax LF inh2: inhibitors of Bacillus anthracis lethal factor protease | multiplex microsphere protease cleavage assay, LF | inhibition, % at 10 µM | hit rate 0.12% among 360,000; note: plate controls were buffer without enzyme for full effect and enzyme alone for no effect
* hit, by the source's call; ? = inconclusive; · = no result shown. A selection: hits, their analogues and other compounds. The true share with any hit is near 6.6%. Cut-off read from the data, not from the text of the source, unless noted: active = inhibition above about 30%; inconclusive = no clear call, values can overlap the other calls; inactive = below that.

SMILES	BoNT A protease	GDH-TPI counter	FBA Mtb inh	Bead autofluor	BoNT F protease	Anthrax LF inh2
COC(=O)c1cc(C(=O)Nc2ccc(C)cn2)cc([N+](=O)[O-])c1	?	3	0	22666*	-2	2
COc1ccc2c(c1)CC1(CN2C)C(=O)NC(=O)N(c2ccc(F)cc2)C1=O (stereo not drawn)	0	8	2	22766*	0	-1
O=C(NNC1=NCCCCC1)c1ccccc1	2	8	0	22558*	2	0
CCCN1C=CC(=C2C(=O)c3ccccc3C2=O)C=C1	2	16	-5	15675	-1	-1
Cc1ccc(NC(=O)c2cc(N3C(=O)C4CC=CCC4C3=O)ccc2N2CCCCC2)cc1 (stereo not drawn)	0	1	3	4187	-13	-3
CCn1c(SCC(=O)Nc2cc(C)on2)nc2c1c(=O)n(C)c(=O)n2C	?	-6	-2	24541*	-3	-2
COC(=O)c1cnn(-c2ccccc2)c1/C=N/NC(=S)Nc1ccc(Cl)cc1	·	3	-1	·	·	·
O=C1C[C@@H](c2ccc(O[C@@H]3O[C@H](CO)[C@@H](O)[C@H](O)[C@H]3O)cc2)Oc2cc(O)ccc21	0	34*	1	4190	-11	-6
O=C(/C=C/c1ccc(Cl)cc1)NCCSc1ccccc1	?	-3	-1	19211*	2	-4
COC(=O)c1c(N)n(Cc2ccc(OC)cc2)c2nc3ccccc3nc12	4	2	159*	2457	9	0
Cc1cc([N+](=O)[O-])nn1CCCC(=O)NCc1ccc(F)cc1	0	1	1	3668	-2	-1
CN(C)CCNC(=O)c1ccc(Cl)s1	?	0	0	17028*	-5	-1
O=C(CCCN1C(=O)c2ccccc2C1=O)N1CCC(c2ccccc2)C1 (stereo not drawn)	-4	-15	-2	20922*	-5	2
C[C@H](O)[C@@H]1C(=O)N2CCc3c([nH]c4ccccc34)[C@@H]2C[C@@H]1N(C)C(=O)c1cc(Cl)cc(Cl)c1	0	·	1	5723	-2	-4
COc1nc(C#N)c(N2CCOCC2)o1	-2	6	0	23391*	-3	-2
Cc1cc(C)cc(OCc2nnc(SCC(=O)N3CCCCC3)o2)c1	1	4	-5	3673	11	-11
CCCCn1c(N)c(S(=O)(=O)c2ccc(C)cc2)c2nc3ccccc3nc21	4	18	116*	2848	-3	2
COCCN(CCOC)C(=O)c1c[nH]c2ccc(S(=O)(=O)N(C)c3ccc(F)cc3)cc2c1=O	2	12	13	18595*	2	3
Cc1ccc(COC(=O)CN2C(=O)NC3(CCCCC3C)C2=O)cc1 (stereo not drawn)	-3	3	6	6805	3	-7
O=C1CN(C(=O)COC(=O)Cc2ccsc2)c2ccccc2N1	?	8	-2	23072*	-4	-2
CC1CCCN(S(=O)(=O)c2ccc(C(=O)NC(C)c3ccccc3)cc2)C1 (stereo not drawn)	1	-7	0	6579	-8	-5
O=C(Nc1ccc([N+](=O)[O-])cc1)N1CCCCC1	-1	45*	2	3898	3	-2
Cc1ccc(C(=O)N=c2sccn2C)o1	0	33*	-2	5542	-4	0
COc1ccc(/C=N/N=C/c2ccc(OC)c(O)c2)cc1O	0	50*	-2	6697	-8	10
O=C(c1ccccc1F)N1CCCc2ccccc21	0	-4	0	3543	34	-4
SMILES	BoNT A protease	GDH-TPI counter	FBA Mtb inh	Bead autofluor	BoNT F protease	Anthrax LF inh2
CN(C)c1ccc(CN(C(=O)COc2ccccc2)C2CCS(=O)(=O)C2)cc1 (stereo not drawn)	-2	25	-5	16811*	-6	-2
Nc1c(C(=O)N/N=C/c2ccccc2Cl)oc2nc(-c3ccccc3)cc(-c3ccco3)c12	3	2	4	4983	-14	-3
Cn1nnnc1SCC(=O)Nc1ccccn1	?	1	-2	22271*	5	-7
CC(C)Cn1c(=O)c2ccccc2n2c(SCC(=O)N3c4ccccc4CC3C)nnc12 (stereo not drawn)	-2	4	-3	6977	-12	-3
CCOC(=O)C1(C)CCCCCN1C(=O)c1ccc(C(F)(F)F)nc1C (stereo not drawn)	0	10	1	2787	-1	-2
O=C(Cn1nnc2ccccc21)NNC(=O)c1ccccc1	-1	-2	4	4658	-1	0
O=C(CSc1nnc2c(n1)[nH]c1ccccc12)Nc1nncs1	-1	13	1	6241	1	1
Cc1cccc(C(=O)NCC(c2ccc(F)cc2)N2CCOCC2)c1 (stereo not drawn)	0	-3	1	5953	-16	-2
CN(C)c1ccc(N2C(=NC(=O)COc3ccccc3)SC3CS(=O)(=O)CC32)cc1 (stereo not drawn)	-1	4	-1	6001	-4	-4
CC(C)(C)NC(=O)CSc1nc(-c2ccccc2)c(-c2ccccc2)[nH]1	0	8	7	23364*	0	-13
COc1ccc(N2CCN(C3CC(=O)NC3=O)CC2)cc1 (stereo not drawn)	?	14	-2	24614*	-10	-5
Cc1ccc(CNc2nc3ccccc3n3nnnc23)cc1	1	5	2	2865	-12	1
COC(=O)CCCC1=CC2=C(c3ccccc3)C(=O)C(C)(OC(=O)C3CCCC3)C(=O)C2=CN1CCc1c[nH]c2ccccc12 (stereo not drawn)	0	4	-7	3582	-11	-9
COc1ccc(NC(=O)c2ccc(C(=O)c3cc(OC)ccc3OC)cc2)cc1	6	-3	8	20895*	6	1
COc1ccccc1NC(=O)CSc1ccc(-c2ccc(-n3cccn3)cc2)nn1	·	-2	4	·	·	·
COc1ccccc1NC(=O)N(C)C[C@@H]1OCc2cnnn2CCCC(=O)N([C@H](C)CO)C[C@H]1C	0	0	1	3780	-1	-2
NC(=O)CC(NC(=O)Cc1ccc(Cl)cc1)c1ccc(NC2CC3CCC2C3)c([N+](=O)[O-])c1 (stereo not drawn)	0	8	0	2953	-4	-7
COc1ccc(CCNC(=O)c2cc(C3CC3)nc3c2cnn3C(C)C)cc1OC	?	8	5	?	?	?
CC(OC(=O)Cc1n[nH]c(=O)c2ccccc12)C(=O)Nc1cccc([N+](=O)[O-])c1 (stereo not drawn)	0	1	-2	3331	2	-4
Cc1cc(C)nc(SCC(=O)Nc2ncc3c(n2)CC(C)(C)CC3=O)n1	-1	7	0	20783*	-3	0
COc1cc(C(=O)Nc2sc3c(c2C(=O)NCc2ccco2)CCCC3)cc(OC)c1OC	0	0	-1	4964	8	-5
CCN(CC)c1ccc(N=Cc2c(O)n(Cc3ccco3)c(=O)[nH]c2=O)cc1	-2	18	-7	5022	?	-13
COc1ccc(C2CC(=O)C3=C(C2)NC(C)=C(C(=O)Nc2ccccc2C)C3c2coc3ccc(C)cc3c2=O)cc1OC (stereo not drawn)	?	11	-4	23361*	-1	-2
COc1ccc(F)cc1S(=O)(=O)N1CC(C)CC(C)C1 (stereo not drawn)	-1	-5	-3	20024*	-3	-5
CCSc1nnc(NC(=O)c2cccnc2)s1	10	19	7	19138*	13	-5
CC(=O)Nc1ccc(-c2nnc(SCC(=O)c3ccc4c(c3)Cc3ccccc3-4)n2C)cc1	1	16	-1	9297	1	-3
COc1cc([N+](=O)[O-])cc(/C=N/NC(=O)c2ccc(C)nc2)c1O	-1	37*	-12	2460	0	0
Cc1cc2cc(CNC(=S)NC3CCCCC3)ccc2[nH]1	14	-4	-2	3319	-75	-42
